# Measurements from article PMC4336329 (PLoS ONE, 2015).
# About 14,000 (4.5%) of roughly 310,000 compounds showed an effect of 50% or more. The effect is printed as a negative number. Only a selection was taken, and strong results are over-represented in it overall.
# Target: human ether-à-go-go-related gene (hERG) potassium channel (human, UniProt Q12809)
# Assay: primary screen, population patch clamp on CHO cells stably expressing hERG; higher = less effect of the substance
# 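Note: peak tail current of the secondary pulse compared with the same well before compound.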
# Sequence of human ether-à-go-go-related gene (hERG) potassium channel (Q12809 whole entry, looked up): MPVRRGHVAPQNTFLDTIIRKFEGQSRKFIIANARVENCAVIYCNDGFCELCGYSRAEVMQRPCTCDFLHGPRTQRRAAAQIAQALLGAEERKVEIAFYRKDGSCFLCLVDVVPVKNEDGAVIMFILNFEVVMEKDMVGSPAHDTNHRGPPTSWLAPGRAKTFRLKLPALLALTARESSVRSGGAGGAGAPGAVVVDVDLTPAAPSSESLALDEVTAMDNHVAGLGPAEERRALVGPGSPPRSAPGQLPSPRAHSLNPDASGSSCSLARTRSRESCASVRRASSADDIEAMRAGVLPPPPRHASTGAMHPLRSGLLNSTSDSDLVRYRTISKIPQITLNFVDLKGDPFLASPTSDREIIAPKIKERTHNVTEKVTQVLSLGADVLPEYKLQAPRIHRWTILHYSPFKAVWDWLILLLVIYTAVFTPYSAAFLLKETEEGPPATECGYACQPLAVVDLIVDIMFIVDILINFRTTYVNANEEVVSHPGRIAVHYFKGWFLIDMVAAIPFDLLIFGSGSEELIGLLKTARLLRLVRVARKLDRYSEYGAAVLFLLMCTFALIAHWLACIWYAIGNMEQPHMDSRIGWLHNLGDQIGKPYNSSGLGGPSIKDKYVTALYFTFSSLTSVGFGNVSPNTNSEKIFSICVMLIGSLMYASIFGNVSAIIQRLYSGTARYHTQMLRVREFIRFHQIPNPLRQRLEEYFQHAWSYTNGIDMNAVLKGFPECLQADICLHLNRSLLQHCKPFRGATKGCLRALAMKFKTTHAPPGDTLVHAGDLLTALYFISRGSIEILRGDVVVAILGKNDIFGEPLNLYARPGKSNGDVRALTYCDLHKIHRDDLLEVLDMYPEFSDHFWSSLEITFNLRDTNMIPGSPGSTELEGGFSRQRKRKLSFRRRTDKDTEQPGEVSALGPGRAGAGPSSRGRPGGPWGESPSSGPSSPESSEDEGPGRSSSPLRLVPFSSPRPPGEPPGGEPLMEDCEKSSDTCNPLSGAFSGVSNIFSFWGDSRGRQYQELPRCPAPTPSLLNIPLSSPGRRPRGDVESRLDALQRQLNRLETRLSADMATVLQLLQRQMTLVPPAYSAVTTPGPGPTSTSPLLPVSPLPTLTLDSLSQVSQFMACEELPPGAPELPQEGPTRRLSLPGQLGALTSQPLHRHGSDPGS
row,SMILES,"hERG current change (%, negative = inhibition) at 10uM"
1,O=C(CN(C(=O)c1ccccc1Cl)N1C(=O)CCCC1=O)c1ccc(Cl)cc1,7.29%
2,Cc1cccc(N2CCN(C(=O)CN(C)S(=O)(=O)c3ccc4c(c3)CCC(=O)N4)CC2)c1C,-60.5%
3,CCOC(=O)c1cnc(SCC(=O)Nc2sc(C)c(C)c2C#N)nc1N,14.2%
4,Cc1sc2ncnc(N3CCCCC3C)c2c1C (stereo not shown),-13.6%
5,COC(=O)c1ccc(NC(=O)C2CCN(C(=O)c3cc(OC)c(OC)c(OC)c3)CC2)cc1,6.73%
6,O=C(O)C1CC=CCC1C(=O)NC12CC3CC(CC(C3)C1)C2 (stereo not shown),3.51%
7,CCCCCC[N+](C)(C)CC/C=C1/c2ccccc2Sc2ccc(Cl)cc21.[Br-],-75.2%
8,CCO[C@H]1OC(C(=O)O)=C[C@@H](C(C)(C)C)[C@@H]1CCCO,7.12%
9,CC(C)NC(=O)c1sc2nc3c(c(-c4cccs4)c2c1N)CN(C)CC3,-25.8%
10,CCc1ccc(NC(=S)N(CCCN2CCOCC2)Cc2ccco2)cc1,-12.6%
11,CCN1CCCC1CNC1=NCCCCC1 (stereo not shown),7.64%
12,Cc1nc(NCCCn2ccnc2)c2oc3ccccc3c2n1.Cl,-69.8%
13,CCN(CC)S(=O)(=O)c1ccc(Oc2ccccc2)cc1,-20.7%
14,CCN1CCN(Cc2ccc(NC(=O)c3ccc(C)c(NC(=O)N4CCNC4=O)c3)cc2C(F)(F)F)CC1.O=C(O)C(F)(F)F,3.66%
15,Cc1ccccc1N(CC(=O)NCCSC1CCCCC1)S(=O)(=O)c1ccccc1,-16%
16,CCOC(=O)C1CCN(C(=O)C2CCN(S(=O)(=O)N3CCCC3)CC2)CC1,-64.9%
17,CC(=O)C(Sc1nnnn1-c1ccc(O)cc1)c1ccccc1 (stereo not shown),-14.3%
18,CCC(C)NC(=O)CSc1nc2ccccc2c(=O)n1CCCN1CCCCC1 (stereo not shown),-13.8%
19,CN1CCN(CCCNC(=O)c2ccc(Cn3c(=S)[nH]c4ccc(Br)cc4c3=O)cc2)CC1,17.4%
20,Cn1c(N)c(C(=O)COC(=O)/C=C/c2ccc(OC(F)F)cc2)c(=O)n(C)c1=O,3.23%
21,CC(C)(C)N/N=C/c1cc(Cl)cc([N+](=O)[O-])c1O.Cl,-10.9%
22,CC(C)N1CCC(N2CCN(CC#Cc3ccccc3)CC2CCO)CC1 (stereo not shown),0.615%
23,CCOC(=O)C1CCN(S(=O)(=O)c2c(C)[nH]c(=O)[nH]c2=O)CC1,-0.439%
24,COc1ccc(N2CC(C(=O)OCC(=O)c3ccccc3)CC2=O)cc1 (stereo not shown),-9.34%
25,COc1cccc(NC(=O)CSc2nc3c(sc4ccccc43)c(=O)n2CCCN2CCCC2)c1,-69.8%
26,CC(C)OC(=O)c1sc2nc(-c3ccccc3)ccc2c1N,16.7%
27,CS(=O)(=O)c1ccc(S(=O)(=O)N2CCC(CO)(CCCc3ccccc3)CC2)cc1,-41.4%
28,COc1cccc(NC(=O)CCNS(=O)(=O)c2ccc3c(c2)CC(C)N3C(=O)C2CC2)c1 (stereo not shown),-5.18%

row,SMILES,"hERG current change (%, negative = inhibition) at 10uM"
1,CC1CC(=O)Nc2ccccc2N1S(=O)(=O)c1cccc(F)c1 (stereo not shown),9.89%
2,Cc1ccc(C(=O)Nc2cc(S(=O)(=O)N3CCOCC3)ccc2N2CCCC2)cc1,-8.42%
3,COc1ccccc1N(Cc1ccccc1)S(=O)(=O)c1cccc(C(=O)O)c1,10.9%
4,Cc1ccc(C)c2sc(N)nc12,22.6%
5,Cc1ccc(NC(=S)N(CCN(C)C)Cc2cc3cccc(C)c3[nH]c2=O)cc1,-55.6%
6,COc1ccc([N+](=O)[O-])cc1NC(=O)C1(c2ccc(OC)c(OC)c2)CCOCC1,-14.4%
7,N=c1c(C(=O)NC2CCCC2)cc2c(=O)n3ccccc3nc2n1CCCN1CCOCC1,-78.2%
8,CN1CCC(=O)N([C@H](CSc2ccc(Br)cc2)c2ccccc2)CC1,-83.7%
9,N#Cc1ccccc1S(=O)(=O)N1CCN(CC(=O)NC(=O)NC2CCCCC2)CC1,-31.6%
10,COc1cccc(OC)c1OCCCN1CCOCC1,4.22%
11,O=C(CN1CCN(c2ccc([N+](=O)[O-])cc2)CC1)Nc1nccs1,-65.6%
12,S=C1NCCOCCNC(=S)NCCOCCOCCOCCN1,10.2%
13,COc1ccccc1NC(=O)c1ccc(S(=O)(=O)N(C)c2ccccc2)cc1,-3.47%
14,CC(C)N(CCNC(=O)C1CCCN(c2ncnc3c2nc2n3CCCCC2)C1)Cc1ccccc1 (stereo not shown),-37.3%
15,COc1ccc(N2CCN(C(=O)Cc3ccc(C)cc3)CC2)cc1,-6.07%
16,O=C(Cn1cccc1C(=O)c1ccccc1)NCCN1CCCCCC1,-35.3%
17,Cc1ccc(-c2noc(CCC(=O)NCCCN3CCN(c4ccc(F)cc4)CC3)n2)cc1,-66.8%
18,O=S(=O)(c1cccc2nsnc12)N1CCc2ccccc2C1,-34.8%
19,Cn1c(N)c(C(=O)CSc2nc3ccccc3c(=O)n2CCCN2CCOCC2)c(=O)n(C)c1=O,2.7%
20,CCCOc1ccc(C(C)=O)cc1CC(C(N)=O)C(N)=O,14.9%
21,COc1cc2c(C)nc(C)c(C#N)c2cc1OC.Cl,-5.92%
22,CC(C)OC(=O)/C(C#N)=C/c1cn(Cc2ccccc2)c2ccccc12,-6.73%
23,Cn1c(=O)[nH]c(=O)c2c1nc(SCCN1CCOCC1)n2Cc1ccccc1,-54.4%
24,O=C1NC(=S)N(c2ccc(Cl)cc2)C(=O)/C1=C/N1CCN(C(=O)c2ccco2)CC1,7.25%
25,CS(=O)(=O)c1ccccc1C(=O)Nc1cc2c(cc1C(=O)O)OCCCO2,-57.3%
26,CC(C)Cc1ccc(CN2CCC(n3nccc3NC(=O)C3CCCC3)CC2)cc1,-72.4%
27,CC[n+]1c(/C=C2/C=C(C)CC(C)C2)sc2ccccc21.[I-] (stereo not shown),-3.25%
